For 57 compounds, survival results are on record in PubChem BioAssay AID463173 (ICCB-Longwood Screening Facility, Harvard Medical School, 2010).

Among all 52,000 compounds or so, about 1,700 (3.3%) were called active. This is one part of a sample in which actives are shown more often than they occur. A number with no mark means an inactive call. No stated cut-off is given here; in the data, active means survival mostly below about 52% (no sharp cut-off); inactive means mostly above about 56%.

The experiment has as its system Wild type. Briefly: growth inhibition of S. aureus wild type versus tarO mutant, primary screen, teichoic acid synthesis inhibitors, RN4220, OD600 (AID 463173). As to conditions: S. aureus RN4220 wild type/DeltatarO growth, OD600, 18 h, stronger effect = lower value, screened at 18.75 µg/mL (by protocol).
Consider `Cc1ccc(O)c(NC(=O)COCc2cc(-c3ccco3)on2)c1`, for which the survival is 87%. On to `COc1cc(-c2nc(Cn3nnc(C(=O)Nc4cc(C)cc(C)c4)c3C)c(C)o2)cc(OC)c1OC`, for which the survival is 70%. As for `COc1ccc(N2CCN(CC(O)COc3ccc(C)cc3C)CC2)cc1` (configuration not stated), the survival was 87%.

For the compound `Cc1ccccc1C(=O)NC1CCN(CC(=O)NC2CCCCC2)CC1`, the survival is 98%. Next, `CC1CCCN(C(=O)Cn2ncc3c([nH]c4ccccc43)c2=O)C1` (configuration not stated): 81%; `CCCCNC(=O)CSc1nc2cc3c(cc2c(=O)n1CCCC(=O)NCCc1ccc(OC)c(OC)c1)OCO3`: 129%. The figure for `Cc1cccc(NC(=O)c2c(NC(=O)c3ccccc3)sc3c2CCC3)c1` is 80%; for `CCOc1ccc(-c2nnc(SCC(=O)Nc3cccc(OC)c3)nc2-c2ccc(OCC)cc2)cc1` it is -3% (active). The figure for `CCOc1ccc(C2=C(C(=O)CC)Sc3nncn3N2C(=O)CC)cc1` is -1% (active). For the compound `CCOc1ccc(-c2cn3c(n2)sc2cc(C(=O)NCCCN(CC)CC)ccc23)cc1`, the survival is 2% (active). The figure for `O=C(Nc1ccccc1C(=O)OCc1cc(=O)n2ccsc2n1)c1ccccc1Cl` is 75%. The figure for `Cc1ccc(CNC(=O)C(CC(C)C)N2Cc3ccccc3C2=O)cc1` (configuration not stated) is 136%. Consider `Cc1ccc(Cn2c(SCC(=O)NCc3ccccc3)nc3ccsc3c2=O)cc1`, for which the survival is 76%. Next, `N#C/C(=C/c1ccc(Cl)cc1)c1nc(-c2ccc(Br)cc2)cs1`: 83%. Next, `Cc1ccc(-n2nc(C(=O)N3CCCCC3C)c(=O)n(C)c2=O)cc1` (configuration not stated): 80%. Take `O=C(c1ccccc1)N(Cc1ccco1)Cc1cccs1`: the survival was 82%.

In the case of `Cc1cccc(N2CC(c3nc4ccccc4n3CCC3CCCCC3)CC2=O)c1` (configuration not stated), the survival is 44%.

Turning to `CCOC(=O)c1nc(Nc2cccc(C)c2)c2ccccc2n1`, the survival was 83%. The figure for `O=C(Nc1ccc(F)cc1)N1CCN(C(=O)c2nsc3ccccc23)CC1` is 14% (active); for `CCCN(C(=O)c1cc2c(Cl)nc3ccccc3c2s1)c1cccc(C)c1` it is 1% (active). The figure for `CCOc1ccc(-n2c(SCC(=O)N3CCCCC3)nc3c([nH]c4ccccc43)c2=O)cc1` is 94%. The figure for `COc1cc(NC(=O)c2ccc(C)cc2)ccc1NC(=O)c1cc2ccccc2o1` is 75%; for `CCn1c2c(c(=O)n3ncc(C(=O)Nc4ccc(OC(F)(F)F)cc4)c13)CN(Cc1ccc(OC)cc1)CC2` it is 83%.

Turning to `O=C(Nc1ncn[nH]1)C(F)(F)C(F)F`, the survival is 108%. Take `CC1(N)CCS(=O)(=O)C1` (configuration not stated): the survival was 110%.

For the compound `COc1cc(C(=O)Nc2ccc(OCc3cc(=O)n4cccc(C)c4n3)cc2)cc(OC)c1OC`, the survival was 133%. Regarding `Cc1ccc2sc(N(Cc3cccnc3)C(=O)CCOc3ccccc3)nc2c1C`, the survival is 63%. The figure for `CCOc1cccc2cc(-c3cn4c(n3)sc3cc(C)ccc34)c(=O)oc12` is -6% (active). Next, `CCc1ccc(C(=O)c2cn(CC(=O)Nc3ccc4c(c3)OCO4)c3cc(OC)c(OC)cc3c2=O)cc1`: 107%; `Cc1oc2ncnc(N3CCCCC3)c2c1C(=O)NCC1CCN(Cc2ccc(F)cc2)CC1`: 90%; `c1ccc(-n2ncc3c(NC4CCCC4)ncnc32)cc1`: 121%. Next, `CC(C(=O)Nc1ccc(OC(F)(F)F)cc1)N1Cc2ccccc2C1=O` (configuration not stated): -3% (active).

`CCc1nn(CC(=O)Nc2ccc(C)c(F)c2)c(=O)c2cc3cc(C)ccc3n12`: the survival is 109%. As to `Cc1ccc(CN2COc3c(Cl)cc4c(-c5ccccc5)cc(=O)oc4c3C2)cc1`, the survival was 87%. Next, `O=C(Nc1nc2ccc(F)cc2s1)c1nc(S(=O)(=O)Cc2ccccc2)ncc1Cl`: 27%; `CCOCCn1ccc2c(OCC(=O)Nc3cccc([N+](=O)[O-])c3)cccc2c1=O`: 128%.

Regarding `CC(=O)N1CCC(N(Cc2ccc(C)o2)C(=O)Nc2ccc(C)cc2)CC1`, the survival is 70%. Next, `CCOC(=O)c1cc(C)n(CC2CCC(C(=O)Nc3cccc(C(C)=O)c3)CC2)c1C` (configuration not stated): 79%; `COc1ccc(NC(=O)c2cc(C(C)=O)n3ccccc23)cc1Cl`: 87%; `CCOC(=O)CSc1nc2c(sc3ccccc32)c(=O)n1CCc1ccccc1`: 75%. Next, `COc1cc(C2c3c(oc4ccc(C)cc4c3=O)C(=O)N2Cc2ccc(F)cc2)ccc1O` (configuration not stated): 83%; `COc1ccc(C(CC(=O)Nc2cccc(C)c2C)N2Cc3ccccc3C2=O)cc1` (configuration not stated): 68%. The figure for `CCOC(=O)c1c(NC(=O)CCCOc2ccc(C)cc2)sc2c1CCC(C)C2` (configuration not stated) is 2% (active). Take `Cc1ccc(NC(=O)CN2C(=O)C(c3ccc(F)cc3)=NC2(C)C)c(C)c1`: the survival was 85%. Next, `O=C(Oc1ccccc1Cl)c1cc(-c2ccc3c(c2)OCCO3)on1`: -7% (active); `COC(=O)c1sccc1S(=O)(=O)N(CC(=O)NCc1ccccc1)c1ccc(C)c(C)c1`: 14% (active); `COc1ccc(-c2nnc3n2N(C(C)=O)C(c2ccc(Cl)c(Cl)c2)=C(C(C)=O)S3)cc1`: -3% (active). The figure for `Cc1ccc(CCNC(=O)CSCc2nc(-c3ccc(C)cc3)oc2C)cc1` is 27%; for `CCOC(=O)C1CCN(C(=O)c2ccc3c(c2)sc2nc(-c4ccccc4)cn23)CC1` it is 42%. The figure for `COCCN(Cc1cc2ccc(C)c(C)c2nc1Cl)C(=O)N1CCOCC1` is 104%.

Regarding `Cc1cc(C)c(NC(=O)c2cc(C)nc3c2c(C)nn3-c2cccc(F)c2)c(C)c1`, the survival was 83%. Next, `CCOc1ccc(-c2c(C)nn3c(C)c(C(=O)NCCc4ccccc4)cnc23)cc1OCC`: 53%; `O=c1sc2ccccc2n1CCCOc1ccccc1`: 116%. Next, `COc1ccc(-n2ncc3c(NCCCOC(C)C)ncnc32)cc1`: -2% (active); `Oc1ccccc1-c1nc(/C=C/c2ccc(F)cc2)nn1-c1ccccc1`: 34%; `Cc1ccc(C(=O)Nc2ccccc2C(=O)OCc2cc(=O)n3nc(C4CC4)sc3n2)cc1`: 87%. Next, `COc1ccc(-c2nc3cc(N=Cc4ccccc4O)ccc3o2)cc1`: 111%.
